Consider eight compounds from PubChem BioAssay.

For orientation: viability means a read-out of living cells in per cent, often relative to untreated cells. The term inhibition denotes the relative decrease from the control value, in per cent.

Where “and” joins values, the source holds several entries; their conditions need not be identical. Identical values can stand only once. For some of these results: Results with a measured potency or affinity are listed apart. Calls of active or inactive are those of the source.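 The calls were made as follows, unless noted: active = compounds whose cell count with miR-34 switched on is under 0.7 times the count with it off; inactive = the rest.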

A short description of experiment [1]: EMT-state selective cytotoxicity in co-culture – imaging, PC-3E GFP, TEM4-18 mCherry, primary screen (AID 1345086;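 active = compounds killing one labelled cell type while sparing the other, by normalised counts and ratio limits, not self-fluorescent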;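 as to all read-outs here: cells exposed to compound for 72 h before imaging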;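 as to red/green cell ratio (normalised): normalised mesenchymal count divided by normalised epithelial count so high means epithelial killing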). To be noted: PC-3E GFP / TEM4-18 mCherry co-culture, imaging cell counts, at 1 µM; for red/green cell ratio (normalised): actives lie on both sides, counts scaled to control wells, 1 = unselective.
Experiment [2] can be described thus: viability loss with induced miR-34 in A549 – imaging, A549 dox-inducible miR-34, nuclei and caspase counts, primary screen (AID 1347080). The note with it: A549 miR-34 inducible, Hoechst nuclei count, 48 h.
The target in experiment [3] is NAD(+) hydrolase SARM1 (Homo sapiens) (UniProt Q6SZW1). Nature of the experiment: blocking NAD cleavage by SARM1 SAM-TIR – cell lysate, NAD-Glo luminescence (AID 1508614;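 active = compound whose remaining NAD level is above about 45 nM, limit read from the data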;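 also: higher remaining NAD means stronger inhibition of SARM1 NADase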). To be noted: SAM-TIR HEK293T lysate NADase, at 1 µM, stronger effect = higher value.
Sequence of NAD(+) hydrolase SARM1 (Homo sapiens) (Q6SZW1 whole entry, looked up): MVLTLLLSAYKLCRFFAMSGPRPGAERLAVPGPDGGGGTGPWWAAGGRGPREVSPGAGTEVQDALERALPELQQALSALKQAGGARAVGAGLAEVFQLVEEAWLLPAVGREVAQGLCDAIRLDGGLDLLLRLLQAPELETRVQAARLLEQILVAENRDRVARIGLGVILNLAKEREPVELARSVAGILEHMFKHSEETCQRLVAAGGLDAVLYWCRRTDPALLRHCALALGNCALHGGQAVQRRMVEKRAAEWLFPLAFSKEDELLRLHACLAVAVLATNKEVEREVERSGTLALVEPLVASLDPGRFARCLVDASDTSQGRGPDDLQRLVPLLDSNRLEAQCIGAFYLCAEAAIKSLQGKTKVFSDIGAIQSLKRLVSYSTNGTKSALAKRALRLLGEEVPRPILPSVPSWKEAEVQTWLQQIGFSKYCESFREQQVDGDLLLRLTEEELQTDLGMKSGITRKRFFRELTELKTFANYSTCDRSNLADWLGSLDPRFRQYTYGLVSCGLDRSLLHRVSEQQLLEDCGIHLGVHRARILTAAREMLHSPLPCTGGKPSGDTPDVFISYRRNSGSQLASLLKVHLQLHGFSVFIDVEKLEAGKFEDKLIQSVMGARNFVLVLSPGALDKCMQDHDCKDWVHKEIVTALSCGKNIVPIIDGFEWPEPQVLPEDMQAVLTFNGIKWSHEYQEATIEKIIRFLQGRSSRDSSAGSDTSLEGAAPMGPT
A short description of experiment [4]: P. berghei load reduction in hepatocytes – cell-based, HepG2, luciferase luminescence, HepG2 viability, primary screen (AID 624349; in the data active = parasite load remaining mostly below about 12%, no sharp cut-off; inactive = mostly above about 10%;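 also: 100% = mean of DMSO negative control wells on the same plate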). To be noted: P. berghei liver stage in HepG2, luciferase luminescence, concentration not given here; parasite load remaining: stronger effect = lower value; viability: measured here: HepG2 viability without parasites.
The nature of experiment [5]: MELAS cybrid and Rieske KO viability enhancers – cell-based, MELAS cybrids, Rieske KO mouse fibroblasts, CellTiter-Glo, primary screen (AID 1508586;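 active = mean z-score across replicates of 1.96 or higher in either the MELAS or the Rieske mutant cell line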;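 also: z relative to plate mean and SD of compound and empty wells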). To be noted: low glucose. (Cellular ATP, detected with luciferase, serves as a proxy for viable cell number.)
For experiment [6], the target named is Mitogen-activated protein kinase 7 (Homo sapiens) (UniProt Q13164). The experiment is described as follows: Gal4-ERK5 driven luciferase induction – cell-based, HTS, primary screen (AID 1508626;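 active = luciferase signal above three times the same-plate solvent-only control wells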;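 also: luciferase driven by Gal4-ERK5 fusion binding five Gal4 sites before minimal TATA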). To be noted: HeLa Gal4-ERK5 transactivation, 18 h, at 5 µM, stronger effect = higher value.
Sequence of Mitogen-activated protein kinase 7 (Homo sapiens) (Q13164 whole entry, looked up, the tested form may be a part): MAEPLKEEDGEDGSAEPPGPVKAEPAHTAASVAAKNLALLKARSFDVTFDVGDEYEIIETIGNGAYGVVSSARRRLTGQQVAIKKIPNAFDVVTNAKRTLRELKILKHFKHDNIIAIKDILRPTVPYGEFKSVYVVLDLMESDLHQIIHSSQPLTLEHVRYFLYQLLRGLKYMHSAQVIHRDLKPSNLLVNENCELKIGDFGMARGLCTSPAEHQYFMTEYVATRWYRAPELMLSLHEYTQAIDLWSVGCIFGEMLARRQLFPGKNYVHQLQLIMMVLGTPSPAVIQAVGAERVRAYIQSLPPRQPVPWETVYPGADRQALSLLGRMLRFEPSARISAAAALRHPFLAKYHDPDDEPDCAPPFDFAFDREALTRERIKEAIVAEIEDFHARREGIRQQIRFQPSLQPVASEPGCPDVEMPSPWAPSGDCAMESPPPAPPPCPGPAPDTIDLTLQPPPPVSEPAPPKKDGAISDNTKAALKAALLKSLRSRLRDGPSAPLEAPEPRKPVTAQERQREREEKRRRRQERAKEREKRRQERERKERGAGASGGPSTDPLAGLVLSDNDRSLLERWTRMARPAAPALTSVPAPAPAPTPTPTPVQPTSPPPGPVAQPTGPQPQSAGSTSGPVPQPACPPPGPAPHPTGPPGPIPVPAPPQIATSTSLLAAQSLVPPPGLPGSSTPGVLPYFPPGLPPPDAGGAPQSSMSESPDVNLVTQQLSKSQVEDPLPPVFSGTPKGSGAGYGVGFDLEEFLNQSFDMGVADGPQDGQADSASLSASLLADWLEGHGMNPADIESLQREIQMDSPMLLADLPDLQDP
Experiment [7] can be described thus: blockers of polyQ-driven CASP3 activation – cell-based (AID 1583). To be noted: polyglutamine-induced caspase-3 activation, cell assay; stronger effect = higher value;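 tested at 10 µM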.
A short description of experiment [8]: yeast 75Q aggregation reduction – 75Q-TubU reporter (AID 1593). The note with it: Yeast 75Q polyglutamine aggregation reporter.
Experiment [9] is described as follows: restoration of touch response, mutant HTT neurons – whole organism, C. elegans mechanosensory neurons, N-terminal huntingtin (AID 1599). To be noted: C. elegans polyQ-huntingtin mechanosensory neurons, stronger effect = higher value.
Experiment [10] is described as follows: blockers of cytochrome c efflux from mitochondria – biochemical, purified mitochondria (AID 1603).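 Also: mouse liver mitochondria challenged with calcium chloride; signal normalized to the plate average as 100%.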 The note with it: stronger effect = lower value.
Experiment [11] in a line: polyglutamine aggregate formation blockers (AID 1604). To be noted: polyglutamine-induced protein aggregation inhibition assay; stronger effect = higher value; tested at 2.5 µM.
Experiment [12] in a line: glutamate transport activators, MN-1 cells, MN-1 cell line (AID 1612).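 Also: tested at 1 µM final; 0% = mean of DMSO vehicle wells on each plate; positive means more glutamate uptake than control and negative means less.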 To be noted: MN-1 motor neuron cells, stronger effect = higher value.
A short description of experiment [13]: GFP-Q80 aggregate reduction, neuronal-like cells, cell-based, NGF-treated PC12, GFPQ80 (AID 1614).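 Also: lower means fewer inclusions and 0 means no inclusions at all.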 The note with it: PC12 NGF-treated GFP-polyQ80 inclusion reduction.
Experiment [14] can be described thus: 75Q-TubH aggregate inhibition, S. cerevisiae, yeast (AID 1616). To be noted: S. cerevisiae 75Q-TubH polyglutamine aggregation suppression; stronger effect = higher value.
[15] abbreviates: measured here: epithelial PC-3E GFP cell survival.
[16] abbreviates: measured here: mesenchymal TEM4-18 mCherry cell survival.
The mark [17] stands for this setting: stronger effect = lower value, cell number ratio, induced over uninduced.
The mark [18] stands for this setting: measured here: relative caspase fold change +Dox/-Dox.
[19] abbreviates: measured here: total cells with miR-34 induction, stronger effect = lower value.
Where [20] appears, read: measured here: total cells without miR-34 induction.

Take `CN(C)c1cnccn1`: the red/green cell ratio (normalised) in experiment [1] is 1.02 (inactive). Besides, the normalised cell number in experiment [1] (setting [15]) came to 0.95; in experiment [1] (setting [16]), 0.97. In addition, the fold change is 0.783 (inactive) in experiment [2] (setting [17]) and 1.07 in [2] (setting [18]). Also, the cell count in experiment [2] (setting [19]) was determined as 6710; in [2] (setting [20]) it was 8560. Besides, the remaining NAD in [3] was 10 nM (inactive).
`CCCCCCCCCCCCCCCC(=O)OCC(O)[C@H]1OC(=O)C(O)=C1O` (stereo partly drawn): in experiment [4], the parasite load remaining was 30.5% (inactive). Besides, the viability in experiment [4] came out at 230%. The red/green cell ratio (normalised) in experiment [1] is 1.11 (inactive). Further, the normalised cell number in experiment [1] (setting [15]) turned out to be 1.1; in [1] (setting [16]), 1.22. For the same compound, the fold change in experiment [2] (setting [17]) was 1.02 (inactive) and 0.87 (inactive); in [2] (setting [18]), 0.52 and 0.622. Further, the cell count in experiment [2] (setting [19]) is 7640 and 11300; in experiment [2] (setting [20]) it was 7530 and 13000. Also, the z-score is -0.179 (inactive) in experiment [5] (MELAS cybrid survival, CellTiter-Glo 48 h, stronger effect = higher value) and -0.164 in experiment [5] (Rieske KO mouse fibroblast survival, CellTiter-Glo 72 h).
With `CC(O)CC(C)(C)O` (stereo not drawn), in experiment [1], the red/green cell ratio (normalised) is 0.94 (inactive). The values for the normalised cell number in experiment [1] (setting [15]) and in experiment [1] (setting [16]) were 1 and 0.94, respectively. Also, the fold change in [2] (setting [17]) was 0.91 (inactive); in experiment [2] (setting [18]), 0.891. For the same compound, the cell count was 8730 in experiment [2] (setting [19]) and 9590 in [2] (setting [20]). Moreover, the remaining NAD in experiment [3] is 10 nM (inactive).
In the case of `CC(C)[C@H](N)C(=O)OCC(CO)OCn1cnc2c(=O)[nH]c(N)nc21` (stereo partly drawn), in [1], the red/green cell ratio (normalised) was 0.79 (inactive). Besides, the normalised cell number came to 1.28 in experiment [1] (setting [15]) and 1.01 in experiment [1] (setting [16]). In addition, the fold change in [2] (setting [17]) is 0.935 (inactive); in experiment [2] (setting [18]), 0.843. The cell count in experiment [2] (setting [19]) was found to be 8710; in experiment [2] (setting [20]), 9320. The remaining NAD in [3] was 10 nM (inactive).
As for `CC(=O)Oc1cccc(C)c1`, the red/green cell ratio (normalised) in [1] is 1.03 (inactive). Further, the normalised cell number was determined as 0.86 in experiment [1] (setting [15]) and 0.89 in experiment [1] (setting [16]). For the same compound, the fold change is 0.912 (inactive) in experiment [2] (setting [17]) and 1.13 in experiment [2] (setting [18]). Besides, the results for the cell count in experiment [2] (setting [19]) and in experiment [2] (setting [20]) were 8300 and 9090, respectively. For the same compound, in experiment [3], the remaining NAD is 10 nM (inactive).
In the case of `OC[C@H]1O[C@H](O[C@]2(CCl)O[C@H](CCl)[C@@H](O)[C@@H]2O)[C@H](O)[C@@H](O)[C@H]1Cl`, in [4], the parasite load remaining was 60.8% (inactive). In addition, the viability in experiment [4] amounted to 98.6%. The red/green cell ratio (normalised) in experiment [1] is 0.96 (inactive). Moreover, the normalised cell number in experiment [1] (setting [15]) is 1.1; in experiment [1] (setting [16]), 1.05. Also, the fold change was 0.909 (inactive) in experiment [2] (setting [17]) and 4.93 in experiment [2] (setting [18]). In addition, the cell count turned out to be 12300 in [2] (setting [19]) and 13500 in [2] (setting [20]). In addition, the remaining NAD in [3] was 10 nM (inactive). Further, in experiment [6], the luciferase signal was 68 AU (inactive).
As for `CC(COc1ccccc1)NC(C)[C@H](O)c1ccc(O)cc1` (stereo partly drawn), in experiment [7], the inhibition was -10.5%. The compound also gave a score in [8] of 1.07. Further, the rescue above control in experiment [9] was -0.43. For the same compound, in experiment [10], the cytochrome c release ratio came out at 0.93. This compound registered an inhibition of aggregation in experiment [11] of 67.5%. For the same compound, in experiment [12], the glutamate uptake change came to 5.98%. For the same compound, the inclusion score in experiment [13] is 2. The same compound yielded an aggregation suppression score in experiment [14] of 0.981. In addition, the parasite load remaining in experiment [4] is 58.3% (inactive). Moreover, in [4], the viability is 72.5% and 101%. In addition, the red/green cell ratio (normalised) in [1] was 1.11 (inactive). For the same compound, the normalised cell number in experiment [1] (setting [15]) was 1.16; in experiment [1] (setting [16]) it was 1.29. Further, the fold change in [2] (setting [17]) is 0.796 (inactive); in experiment [2] (setting [18]), 1.19. Further, the cell count in experiment [2] (setting [19]) came out at 10800; in experiment [2] (setting [20]) it was 13600.
On to `NC(N)=Nc1nc(CSCC/C(N)=N\S(N)(=O)=O)cs1`, for which, in [7], the inhibition was -15%. Besides, the score in experiment [8] was 1.36. Moreover, the rescue above control in experiment [9] was -0.31. In [10], the cytochrome c release ratio was 1.43. Further, in experiment [11], the inhibition of aggregation turned out to be 82%. In addition, the glutamate uptake change in [12] was -4.06%. In addition, the inclusion score in [13] stood at 1. Also, the aggregation suppression score in experiment [14] was 1.04. In experiment [4], the parasite load remaining is 106% (inactive) and 35.6% (inactive). In addition, the viability in [4] is 69.4% and 84.3%. Besides, the red/green cell ratio (normalised) in experiment [1] was 1.13 (inactive). Besides, the normalised cell number in [1] (setting [15]) is 0.95; in experiment [1] (setting [16]) it was 1.07. For the same compound, the values for the fold change in experiment [2] (setting [17]) and in experiment [2] (setting [18]) were 0.887 (inactive) and 1.64, respectively. For the same compound, the cell count in experiment [2] (setting [19]) is 11500; in experiment [2] (setting [20]) it was 12900.
